Laboratory results taken from PubChem BioAssay (NCATS).
Records with an inconclusive call do not appear. A call without a number means that no potency is given here. Active and inactive are the calls of the source. Calls come from the whole dose curve; as a rule, active = well fitted inhibition curve with a large enough effect; inconclusive = small, poorly fitted or top-dose-only effect; inactive = flat fitted curve, though single readings scatter.

How the values were obtained:
Experiment in all cases: qHTS profiling for inhibitors of Plasmodium falciparum proliferation (AID 504749); note: nearly all actives have a fitted effect of over 60% in size
Conditions in all cases: P. falciparum in erythrocytes, SYBR Green DNA, 72 h; series mostly up to 28.7 µM
3D7 = test system: 3D7
Method in brief: (§1)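 Fluorescence of SYBR Green-bound parasite DNA, read at 485/535 nm, served as the growth measure. Infected erythrocytes were cultured with compound 72 h; artemisinin (0.29 uM) and DMSO wells defined the normalization range.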

ATS95 = test system: ATS95
Method in brief: as §1

CP215 = test system: CP215
Method in brief: as §1

CP217 = test system: CP217
Method in brief: as §1

CP260 = test system: CP260
Method in brief: as §1

CP286 = test system: CP286
Method in brief: as §1

CP291 = test system: CP291
Method in brief: as §1

CP315 = test system: CP315
Method in brief: as §1

CP335 = test system: CP335
Method in brief: as §1

DIV14 = test system: DIV14
Method in brief: as §1

DIV17 = test system: DIV17
Method in brief: as §1

Dd2 = test system: Dd2
Method in brief: as §1

FAB9 = test system: FAB9
Method in brief: as §1

GB4 = test system: GB4
Method in brief: as §1

JCK = test system: JCK
Method in brief: as §1

N140 = test system: N140
Method in brief: as §1

PC15 = test system: PC15
Method in brief: as §1

TAB165 = test system: TAB165
Method in brief: as §1

7G8 = test system: 7G8
Method in brief: as §1

ICS = test system: ICS
Method in brief: as §1
Potency is the fitted concentration of half-maximal effect.

| Structure (SMILES) | Potency (3D7) | Potency (ATS95) | Potency (CP215) | Potency (CP217) | Potency (CP260) | Potency (CP286) | Potency (CP291) | Potency (CP315) | Potency (CP335) | Potency (DIV14) | Potency (DIV17) | Potency (Dd2) | Potency (FAB9) | Potency (GB4) | Potency (JCK) | Potency (N140) | Potency (PC15) | Potency (TAB165) | Potency (7G8) | Potency (ICS) |
| --- | --- | --- | --- | --- | --- | --- | --- | --- | --- | --- | --- | --- | --- | --- | --- | --- | --- | --- | --- | --- |
| CC1(C)[C@@H]2CC[C@]1(C)[C@@H](OC(=O)CSC#N)C2 | inactive | inactive | inactive | inactive | inactive | inactive | inactive | inactive | inactive | inactive | inactive | inactive | inactive | inactive | inactive | inactive | inactive | inactive |  |  |
| COc1cccc2c1C(=O)c1c(O)c3c(c(O)c1C2=O)C[C@](O)(C(=O)CO)C[C@@H]3O[C@H]1C[C@H](N)[C@@H](O)[C@H](C)O1 | inactive | inactive | inactive | inactive | inactive | inactive | inactive | inactive | inactive | inactive | inactive | inactive | inactive |  | inactive | inactive | inactive | inactive | inactive | inactive |
| O=C(O)[C@@H](O)[C@@H](O)[C@H](O)[C@H](O)CO |  |  |  |  |  |  |  |  |  |  |  |  |  |  |  |  |  |  | 2000 nM (active) | 2240 nM (active) |
| NS(=O)(=O)c1cc2c(cc1Cl)N[C@H](Cc1ccccc1)NS2(=O)=O | inactive |  | inactive | inactive | inactive | inactive | inactive | inactive | inactive | inactive | inactive | inactive | inactive | inactive | inactive | inactive | inactive | inactive | inactive | inactive |
